Assay outcomes: PubChem, several laboratories
A selection: hits, their analogues and other compounds. The true share with any hit is near 1.6%.
Hsp70 act – Hsp70 transcriptional activation, primary screen; AID 1203; activation, % at 10 µM; 0.04% of 200,000 active; HeLa Hsp70 promoter luciferase reporter, luminescence; scaled: vehicle 0, proteasome-inhibitor control 100%;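 active means activation above the mean across all tested compounds plus 3 SD, cutoff set per campaign, cut at about 5.5% in these data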
Redox H2O2 prof – compounds producing H2O2 with reducing agent – biochemical, NIH compound library profiling, artefact control for MLSCN library redox annotation, primary screen. DTT-dependent redox cycling H2O2, phenol red/HRP absorbance; 100% = 100 µM peroxide control, 0% = buffer. activation, % at 10 µM. 0.03% of 200,000 active. AID 878;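 active means activation of at least 50% relative to the plate's high and low controls in the primary single-dose screen; inactive means activation below 50%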;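 further: compound incubated with DTT at 0.8 mM final as the reducing agent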
p97 inhibitor – inhibitors of human p97 ATPase | P55072 | recombinant p97 ATPase, Kinase-Glo ATP luminescence, 3 h | inhibition, % at 8 µM | 0.42% of 220,000 active | AID 1481; in the data active means inhibition above about 15%
Wee1 stabilizer – blocks degradation of human Wee1 kinase | P30291 | HeLa Luc-Wee1K328M stability, luciferase luminescence; 100% = proteasome inhibitor MG132 effect | reporter increase, % at 5 µM | 1.2% of 220,000 active | AID 1321;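 active means activation above the mean of all tested compounds plus 3 SD, set per screening run, cut at about 8.8% in these data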;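 further: cells exposed to compound for 20 h before luminescence read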
Target sequence (P30291 whole entry K328M): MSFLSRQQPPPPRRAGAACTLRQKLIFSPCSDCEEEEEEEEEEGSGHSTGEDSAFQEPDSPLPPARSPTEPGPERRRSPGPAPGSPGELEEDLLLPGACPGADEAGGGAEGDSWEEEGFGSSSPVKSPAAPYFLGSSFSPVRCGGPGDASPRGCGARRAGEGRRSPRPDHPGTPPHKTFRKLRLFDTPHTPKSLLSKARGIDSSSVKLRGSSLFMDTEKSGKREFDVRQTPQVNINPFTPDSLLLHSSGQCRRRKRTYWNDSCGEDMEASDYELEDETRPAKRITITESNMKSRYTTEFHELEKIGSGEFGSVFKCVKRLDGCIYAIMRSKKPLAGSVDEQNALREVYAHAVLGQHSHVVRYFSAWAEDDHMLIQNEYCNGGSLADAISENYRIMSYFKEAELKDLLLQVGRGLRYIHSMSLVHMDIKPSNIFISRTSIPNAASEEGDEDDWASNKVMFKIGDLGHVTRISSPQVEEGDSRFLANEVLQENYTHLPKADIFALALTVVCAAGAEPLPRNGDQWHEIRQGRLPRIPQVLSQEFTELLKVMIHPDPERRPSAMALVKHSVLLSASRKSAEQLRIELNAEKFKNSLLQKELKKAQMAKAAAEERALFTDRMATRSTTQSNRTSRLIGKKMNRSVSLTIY
HSV augment – increases HSV replication in cells. 0.005% of 220,000 active. maximum fold increase. HSV replication augmentation in cells, fold increase. AID 1956; in the data active means maximum fold increase above about 1.5; tested in PC3 cells
Large screens that a line does not name were inactive.

O=S(=O)(Nc1ccc(N2CCCCC2)cc1)c1ccc(F)cc1F	none (no result: Hsp70 act, Redox H2O2 prof)
c1ccc(-n2ncc3c(NCC4CCCO4)ncnc32)cc1 (configuration not stated)	none
Cc1ccc(SCc2cn3ccccc3n2)cc1	Wee1 stabilizer 9.3 (no result: Hsp70 act, Redox H2O2 prof)
COc1ccc(CNC(=O)C2CCCN(S(=O)(=O)c3c(C)nn(C)c3C)C2)cc1 (configuration not stated)	none
CC1CCCN(c2ccc(C(=O)NCC3CCCO3)cn2)C1 (configuration not stated)	Wee1 stabilizer 9.6
CCC(=O)N1CCN(c2ccc(NC(=S)NC(=O)C(C)C)cc2)CC1	none
O=C(/C=C/c1cc[n+](CC(=O)c2ccc3cccc4c3c2CC4)cc1)c1ccc2cccc3c2c1CC3	p97 inhibitor 46 (no result: Hsp70 act, Redox H2O2 prof)
COC(=O)c1cnc(N2CCOCC2)nc1C(F)(F)F	Wee1 stabilizer 10 (no result: Hsp70 act, Redox H2O2 prof)
CCC(CC)C(=O)Nc1cccc(C(=O)c2ccccc2)c1	Wee1 stabilizer 9.4
COc1cc2c(cc1NC(=O)COC(=O)/C=C/c1ccc([N+](=O)[O-])cc1)oc1ccccc12	p97 inhibitor 14.6 (no result: Hsp70 act, Redox H2O2 prof)
O=C(O)/C=C/C(=O)NCCc1ccccc1	none
CCOC(=O)c1cc(-c2csc(Nc3c(C)cc(C)cc3C)n2)on1	none (no result: Hsp70 act, Redox H2O2 prof)
CNc1nc2c(c(=O)n(C)c(=O)n2C)n1Cc1ccccc1	none
O=C(NCCN1CCOCC1)c1ccc(F)cc1	none
COc1cc(OC)cc(C(=O)Nc2ccc(-c3nc4ccccc4o3)cc2)c1	none
Brc1ccc(-c2cn3ccccc3n2)cc1	Wee1 stabilizer 9.1 (no result: Hsp70 act, Redox H2O2 prof)
CSc1nc(C)c(C(=O)C[n+]2ccccc2)cc1C#N	Wee1 stabilizer 9.8 (no result: Hsp70 act, Redox H2O2 prof)
CCOC(=O)c1cnc(-c2ccccc2)nc1N	none
O=Cc1c(OCc2ccccc2)ccc2ccccc12	Wee1 stabilizer 11.4
O=C(CSc1nnc(-c2cccc(S(=O)(=O)N3CCCC3)c2)n1-c1ccccc1)Nc1ccc(C(=O)O)cc1	none
O=C(NCc1cccs1)c1cc(-c2ccccc2)nc2ccccc12	none
CN(C)CCC(c1ccccc1)c1ccccn1 (configuration not stated)	Wee1 stabilizer 16
O=c1ccc(S(=O)(=O)N2CCC(Cc3ccccc3)CC2)c[nH]1	none
Cc1c(N2C(=O)c3ccc(F)cc3C2=O)c(=O)n(-c2ccccc2)n1C	Wee1 stabilizer 9.6
Cc1nnc(NC(=O)CCC(=O)NCc2ccco2)s1	Wee1 stabilizer 10.0
CC(C)CN(CCOc1cccc(N2C(=O)C3=C(CCCC3)C2=O)c1)CC(C)C	Wee1 stabilizer 9.0
CCCCNCc1ccc(OCc2ccc(Cl)nc2)c(OC)c1	none (no result: Hsp70 act, Redox H2O2 prof)
CCOC(=O)c1sc(-c2ccc(OC)cc2)cc1N	Wee1 stabilizer 11
CCOc1ccc(S(=O)(=O)Nc2ccc(O)c(Sc3ncn[nH]3)c2)cc1	Wee1 stabilizer 29 (no result: HSV augment)
O=C(/C=C/c1ccccc1)C1C(=O)c2ccccc2C1=O	Wee1 stabilizer 10
COc1ccc(COc2cc(-c3cccc(OC)c3)nc3ccc(N)cc23)cc1	Wee1 stabilizer 9.5
FC(F)(F)c1nc2ccccc2n2c(-c3c(Cl)cccc3Cl)nnc12	none (no result: HSV augment)
CCOC(=O)c1c(C)n(O)c2ccc(Cl)cc2c1=O	none
CC(NC(=O)C1CCN(S(=O)(=O)N2CCC3(CC2)OCCO3)CC1)c1ccccc1 (configuration not stated)	Wee1 stabilizer 11
CN(C#N)c1nc(Cl)nc(Nc2cccc(Cl)c2)n1	p97 inhibitor 14.6
Oc1ccc(F)cc1-c1cc(-c2ccc3c(c2)OCCO3)n[nH]1	Wee1 stabilizer 9.5
CC(C)=CC(=O)NCCc1ccccc1	Wee1 stabilizer 10.0
O=C(N/N=C/C(Br)=C\c1ccccc1)c1n[nH]c2c1CCC2	none (no result: HSV augment)
O=S(=O)(c1cccc2nsnc12)N1CCN(C/C=C\c2ccccc2)CC1	none
Cc1cccc(-n2cc(CNCCc3nc(C)cc(C)n3)c(-c3cccc(F)c3)n2)c1	none (no result: Hsp70 act, Redox H2O2 prof)
CCCCN(C(=O)NC(=O)Nc1ccccc1C)S(C)(=O)=O	Wee1 stabilizer 29
O=C(c1ccccc1)N1CCc2ccccc21	none
NS(=O)(=O)c1ccc(Cl)c(C(=O)Nc2ccccc2[N+](=O)[O-])c1	none
CC1=Nc2cccc([N+](=O)[O-])c2NC(=O)C1	Wee1 stabilizer 14.6
CCOC(=O)C1CCN(c2ncnc3c2cnn3-c2ccc(OC)cc2)CC1	Wee1 stabilizer 9.1 (no result: HSV augment)
C=CCNCCOc1ccc(C)cc1[N+](=O)[O-]	none
Cc1ccsc1/C=N/NC(=O)Nc1ccccc1	none
COc1cc(C(=O)NCCCn2ccnc2)cc(OC)c1OC	none
CNc1nc(Oc2ccc(C(=O)OC)cc2)nc(SC)n1	none
CC(C)CNS(=O)(=O)c1ccc(OCC(=O)Nc2ccc(F)cc2F)cc1	Wee1 stabilizer 9.0
CCc1ccc(C2c3[nH]c4ccccc4c3CCN2C(=O)CN2CCN(CC)CC2)cc1 (configuration not stated)	none
O=C(NC1CC1)c1cc(=O)c2ccccc2o1	none
Cc1cccc(Oc2nc3ccccn3c(=O)c2/C=C(\C#N)C(=O)NC2CCS(=O)(=O)C2)c1 (configuration not stated)	Wee1 stabilizer 10.5
CC(C)=C1C2CCC1C1C(=O)N(c3nc(-c4ccccc4)c(C)s3)C(=O)C21 (configuration not stated)	none
Cc1csc(SCCn2c(N3CCCC3)nc3c2c(=O)[nH]c(=O)n3C)n1	p97 inhibitor 15
O=C(COS(=O)c1ccccc1)Nc1cc(Cl)ccc1N1CCOCC1 (configuration not stated)	Wee1 stabilizer 9.0
Cc1noc(/C=C/c2cccs2)c1S(=O)(=O)N1CCC(C(=O)NCCCN2CCCC(C)C2)CC1 (configuration not stated)	Wee1 stabilizer 9.2
CCSc1nc(C)c(C(C)=O)cc1C#N	none
CCn1c(=O)cc(SCC(=O)N2CCN(C)CC2)c2ccccc21	none
CC(=O)Nc1ccc(OCC(=O)NCCc2ccc(Cl)cc2)cc1	none
CC(=O)c1cc2c(cc1NC(=O)CSc1nc3ccccc3[nH]1)OCO2	Wee1 stabilizer 9.8
COC(=O)CSc1nnc(Cc2ccccc2)n1-c1ccc(C)cc1	none
CCc1nnc(NC(=O)C(CC)CC)s1	none (no result: Hsp70 act, Redox H2O2 prof)
CCOC(=O)N/N=C/C=C/c1ccccc1[N+](=O)[O-]	Wee1 stabilizer 9.2
Cc1ccc2nc3c(cc(C(=O)NCC4CCCO4)n3C)c(=O)n2c1 (configuration not stated)	none
CC(C)CCN1C(=O)c2ccc(C(=O)NCC3CCCO3)cc2C1=O (configuration not stated)	Wee1 stabilizer 9.6
Clc1ccc(-n2ncc3c(NCC4CCCO4)ncnc32)cc1 (configuration not stated)	Wee1 stabilizer 9.6
